# Screens: PubChem, National Center for Advancing Translational Sciences (NCATS)
# Hits are enriched below; roughly 2.4% of the tested compounds scored in any of these assays.
# D2 PAM-1: human D2 receptor positive allosteric modulation; P14416; DiscoveRx D2 beta-arrestin cells, luminescence, 90 min; 100% = 57 uM dopamine signal; potentiation, % (concentration not given with the values); actives 0.23% (n = 360,000); AID 624464; in the data active = potentiation above about 50%; inconclusive = mostly about 30% to 49%
# Target sequence (P14416 whole entry, looked up): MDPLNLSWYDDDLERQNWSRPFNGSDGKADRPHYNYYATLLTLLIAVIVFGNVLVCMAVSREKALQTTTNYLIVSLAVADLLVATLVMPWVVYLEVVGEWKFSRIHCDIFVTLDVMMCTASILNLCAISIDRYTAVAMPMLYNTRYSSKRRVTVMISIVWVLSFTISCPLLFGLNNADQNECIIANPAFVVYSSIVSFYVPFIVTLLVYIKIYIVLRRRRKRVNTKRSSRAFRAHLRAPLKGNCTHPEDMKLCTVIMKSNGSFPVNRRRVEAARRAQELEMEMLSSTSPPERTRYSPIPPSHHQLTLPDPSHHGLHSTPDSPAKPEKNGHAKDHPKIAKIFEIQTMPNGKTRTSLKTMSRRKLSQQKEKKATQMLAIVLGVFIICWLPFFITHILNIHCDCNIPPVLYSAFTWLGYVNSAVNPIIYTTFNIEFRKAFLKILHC
#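 D2 cells co-treated with compound plus 50 nM dopamine (EC20) for 90 min at 37 deg C to detect potentiation. Beta-arrestin recruitment was read as enzyme-fragment luminescence after 1 h at ambient temperature. Full response was set by 57 uM dopamine.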
# D2 PAM-2: positively modulates the human D2 dopamine receptor allosterically. HEK293 T-REx D2, calcium flux, EC20 dopamine potentiation. potentiation, % at 10 µM. P14416. actives 0.34% (n = 340,000);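 active = potentiation over 3 SD above the plate norm, cut at about 30% in these data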; also: 0% is about no effect
#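 Potentiation of an EC20 dopamine calcium response is measured in a force-coupled, tetracycline-inducible Hek293 Trex D2 line. Compound-only kinetic reads over 180 s flag agonists before dopamine addition.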
# D2 ag-1: D2 dopamine receptor (human) agonism; activation, % at 2 µM; AID 485358; actives 0.53% (n = 340,000); HEK293 T-REx D2 cells, calcium flux agonist mode; P14416;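 active = activation over 3 SD above normal in the single-dose calcium agonist read, cut at about 30% in these data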; also: 0% is about no effect
#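 Agonism is scored from calcium flux in a force-coupled, inducible HEK293 cell line expressing D2, read kinetically for 180 s after compound addition against dopamine controls.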
# D2 antagonist: antagonizes the human D2 dopamine receptor | actives 2% (n = 340,000) | HEK293 TREx D2 cells, calcium flux, dopamine EC80 | AID 485344 | inhibition, % at 10 µM | P14416; in the data active = inhibition above about 30%; inactive = below that, where a call was filed; also: 0% is about no effect
#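 Read-out: kinetic calcium fluorescence (1 cycle/s) in inducible HEK293 T-REx D2 cells after an EC80 dopamine addition that followed 180 s compound preincubation. Loss of the dopamine response indicates antagonism.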
# D2 ag-2: human D2 receptor agonism in beta-arrestin assay; activation, % (test concentration not listed); actives 0.084% (n = 360,000); P14416; DiscoveRx PathHunter D2 beta-arrestin, luminescence, 90 min; 100% = 57 uM dopamine signal; in the data active = activation above about 40%; inconclusive = between about 15% and that limit
#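 Agonist mode: compounds alone added to overnight-plated D2 PathHunter cells for 90 min at 37 C, with 57 uM final dopamine (EC100) defining full response. Beta-arrestin recruitment detected by chemiluminescent reagent, read after 1 h at ambient temperature.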
# The depositor's hits bear a star; ? = inconclusive; / = not tested or not shown; ! = not active in a repeat.
SMILES,D2 PAM-1,D2 PAM-2,D2 ag-1,D2 antagonist,D2 ag-2
Cc1onc(-c2ccccc2)c1C(=O)NNC(=S)NC(=O)c1ccc(Cl)cc1Cl,-13,-4,32*,30*,-3
CC(=O)c1c(N2CCCCC2)nc(=S)n(Cc2ccccc2)c1C,8,5,-1,-29,0
CCN1C(=O)[C@H]2[C@@H](c3ccc(-c4ccc(C(C)=O)cc4)c(OC)c3)N[C@@](Cc3ccccc3)(C(=O)OC)[C@H]2C1=O,-3,7,0,32*,1
CCCCC1CCC(C(=O)N2CC(=O)Nc3ccc(C)cc3C2c2ccc(F)cc2)CC1 (stereo not given),/,19,0,/,/
Cc1ccc(S(=O)(=O)Nc2ccc(N3CCN(C)CC3)nc2)cc1,-21,-14,-1,4,-7
Cc1ccc(CSc2ccc3nnc(CCNS(=O)(=O)c4ccc(C)cc4)n3n2)cc1,/,-5,-1,/,/
O=c1cnnc(NCc2ccccc2)[nH]1,-15,36*,0,22,-2
CCOC(=O)N1CCN(C(=O)c2ccc(OCC)c(OCC)c2)CC1,-20,1,0,33*,-5
O=C(CSc1nc2c(c(=O)[nH]1)CN(Cc1ccc3c(c1)OCO3)CC2)Nc1cccc(Cl)c1,/,6,/,/,/
CCc1ccc(-c2nc(CS(=O)CC(=O)NCCCN3CCC(C)CC3)c(C)o2)cc1 (stereo not given),-24,-9,0,30*,-7
CN=c1scc(-c2ccc([N+](=O)[O-])cc2)n1/N=C/c1ccco1,8,7,0,-3,0
C/C(CC(=O)Nc1ccc2c(c1)OCCO2)=N\NC(=O)COc1ccccc1C,-8,-8,0,-20,-1
COc1ccc(CCNC(=O)CSc2nc(-c3ccc(F)cc3)cc(C(F)(F)F)n2)cc1OC,/,-1,/,/,/
O=C(CN1CCN(c2ccccc2F)CC1)c1ccc(O)c(O)c1,-15,-22,61*,9,10
COc1c(F)c(F)c(C(=O)O)c(Nc2ccc(C)cc2)c1F,-14,2,1,-1,-1
COc1cc(C(=O)ON=C2C=C(C)C(=O)C(C)=C2)cc(OC)c1OC,64*,3,0,22,15
Cc1ccc2oc(-c3cc(NC(=O)c4ncn[nH]4)ccc3O)nc2c1,3,31*,1,13,-1
O=C1Cc2ccccc2Sc2cc(OCCCN3CCCCC3)ccc21,-34,-31,2,-6,-7
O=C(Nc1ccc(F)cc1)NC1CCN(Cc2ccccc2)CC1,-13,-22,0,53*,-5
CC(C)CN(C(=O)c1cccc(S(=O)(=O)N2CCN(c3ccc(F)cc3)CC2)c1)C1CCS(=O)(=O)C1 (stereo not given),-21,-8,0,35*,-4
Nc1ccc2c3c(cccc13)C(=O)N(c1ccccc1)C2=O,5,6,-2,-18,3
N/C(=N\OC(=O)c1cccc(Br)c1)c1ccccc1,?,-6,-1,7,11
O=C(NC(=S)Nc1nc2c(s1)CCCC2)c1ccccc1,-17,-18,4,35*,-2
O=C(NCc1ccccc1)c1n[nH]nc1-c1ccccc1O,-8,8,0,31*,0
CCSc1nnc2ccc(-c3ccco3)nn12,-28,37*,1,-10,0
SMILES,D2 PAM-1,D2 PAM-2,D2 ag-1,D2 antagonist,D2 ag-2
COC(=O)c1ccc(NC(=O)COc2cccc(-n3cnnn3)c2)cc1,-2,-1,0,-8,-2
CCn1c(SC)nc2c([nH]c3ccccc32)c1=O,/,10,0,/,/
CCC(C)c1ccc(S(=O)(=O)N2CCN(CC(O)COCC3CCCO3)CC2)cc1 (stereo not given),-9,-9,-1,33*,-4
O=C(Nc1cccc(C(=O)N2CCN(c3ccc(F)cc3)CC2)c1)c1nsc2ccccc12,/,11,0,/,/
COc1cccc(Cn2cccc(NC(=O)NC3CCCCC3)c2=O)c1,-7,31*,0,29,0
Cc1ccc(S(=O)(=O)N2CCCCC2)cc1NC(=O)COC(=O)C1=COCCO1,-5,38*,1,12,-1
CCOC(=O)Cn1nc(Cc2ccccc2)c2ccccc2c1=O,-7,43*,0,13,-6
Cc1cc(C)cc(NC(=O)CCCn2nc(C)c3c(C)n(-c4ccccc4)nc3c2=O)c1,-11,33*!,1,-19,-5
Cn1c(CCN2CCOCC2)nc2cc(NS(=O)(=O)c3ccccc3)ccc21,-5,24,0,-3,-2
O=C(c1ccccc1)N1CCCCCC1,-14,-5,0,-5,-2
CCOc1ccc(CN2CCCC(CO)(Cc3ccccc3F)C2)cc1 (stereo not given),-4,-35,0,67*,-5
COc1cccc(CNc2ncc(-c3ccc(Br)cc3)n2C)c1,/,-2,0,/,/
CN(C)S(=O)(=O)c1ccc(C(=O)NCCSc2c(-c3ccc(Br)cc3)[nH]c3ccccc23)cc1,/,2,0,/,/
O=C(COC(=O)c1ccc([N+](=O)[O-])cc1Cl)NCc1ccco1,7,0,0,-5,8
Cc1cc(C)c(S(=O)(=O)NCc2csc(-c3ccccc3)n2)c(C)c1,/,-8,1,/,/
O=c1c2cc(N3CCOCC3)ccc2[nH]c(=S)n1CCCN1CCCCCC1,-50,-29,0,39*,2
O=C(Cn1c(=O)oc2ccccc21)NCc1ccccc1Cl,/,-11,1,/,/
Cc1ccc(NC2=NCC(=O)N2c2ccc3c(c2)OCCO3)c(C)c1,-10,31*,-1,9,-1
CC(C)OC(=O)c1cc2c(ccn2C)n1CC(=O)N1CCC(Cc2ccccc2)CC1,-8,105*,1,-7,-5
COc1cccc(-n2c(=O)c3c(C)c(C)sc3n(CC(=O)Nc3ccccc3OC)c2=O)c1,/,-5,1,/,/
CCCCOc1ccc(S(=O)(=O)Nc2cccc(-c3ccc(N4CCOCC4)nn3)c2)cc1,/,11,/,/,/
CCOc1ccccc1N1CCN(C(=O)NCc2ccc(C)cc2)CC1,-18,32*,-2,30*,-5
CCCCN1CCCC1CNC(=O)c1cc(C#N)c2ccccc2c1OC (stereo not given),/,-27,1,84*,/
Cc1ccc(CNC(=O)c2nn(C)c(C)c2[N+](=O)[O-])cc1,-13,-8,0,17,-5
COc1ccccc1OCC(=O)NNC(=O)c1cccs1,6,5,0,-3,-3
NC(=O)CC(NC(=O)Cc1ccc(Br)cc1)c1ccc(NC2CCN(Cc3ccccc3)CC2)c([N+](=O)[O-])c1 (stereo not given),-44,-2,-1,-5,-2
CCn1cc2nc(SCc3cccc(C(F)(F)F)c3)n(Cc3ccc(C)cc3)c(=O)c2n1,/,3,0,/,/
CCc1ccc(CSc2nc(-c3ccc(OC)cc3)nc3c2Cc2c(CO)cnc(C)c2O3)cc1,/,1,0,/,/
